Assay results taken from PubChem BioAssay (Tox21).
Inconclusive results are not listed. The source made the active and inactive calls. Unless noted, the call rests on the fitted dose curve; in most records, active means well fitted curve in the direction sought with a large enough effect in the repeat runs; inconclusive means weak or mixed curves; inactive means no such curve, though single readings can be large; an effect the other way counts as inactive or inconclusive.

Columns and labels:
[1] = qHTS assay to identify small molecule antagonists of the estrogen related receptor signaling pathway with the pleiotropic PPARgamma coactivator (PGC) from Tox21 10K library - cell viability counter screen (AID 1224840; active means well fitted cell-killing curve with a large enough effect in the repeat runs, not every such curve was filed as active; further: nearly all actives have a fitted effect of over 40% in size)
Procedure, shortened: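 PGC/ERR cells were seeded at 2,000 cells/well and left 6 hours at 37 C/5% CO2 before pin-tool addition of compounds in DMSO. After 17.5 hours at 37 C, CellTiter-Fluor was added and fluorescence read 30 minutes later.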

[2] = target: Thyrotropin receptor (Homo sapiens) (UniProt P16473); test: qHTS assay to identify small molecule agonists of the thyroid stimulating hormone receptor (TSHR) signaling pathway (AID 1224843; calls by dose curve; further: nearly all actives have a fitted effect of over 45% in size)
Procedure, shortened: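 Steps: seed 800 TSHR-HEK293 cells per well; add test compound and hold 30 min at ambient temperature; dispense cAMP-d2 then anti-cAMP cryptate; incubate 1 h at ambient; measure fluorescence intensity.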

[3] = qHTS assay to identify small molecule agonists of H2AX (AID 1224845; active means well fitted activation curve with a large enough effect in the signal ratio in the repeat runs, not every such curve was filed as active; the % refers to the signal ratio)
Procedure, shortened: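 Wild-type CHO-K1 cells, plated overnight, exposed 3hr at 37C to 15 concentrations (0.76% DMSO final). Lysed, then HTRF anti-pH2AX (S139) cryptate and anti-H2AX-d2 antibodies, 24 hr room temperature; 665/620 nm emission read.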

[4] = qHTS assay to identify small molecule agonists of the hypoxia (HIF-1) signaling pathway (AID 1224846; active means well fitted activation curve with a large enough effect in the signal ratio in the repeat runs, not every such curve was filed as active; the % refers to the signal ratio)
Procedure, shortened: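 HRE-bla ME-180 cells (beta-lactamase reporter under hypoxia response element) were plated at 2,000 cells/well in medium with 0.5% dialyzed FBS, rested 5 hrs, then given compounds in DMSO for 17 hrs at 37C, 5% CO2. Reporter induction was read with CCF4-AM FRET substrate.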

[5] = qHTS assay to identify small molecule agonists of H2AX - cell viability counter screen (AID 1224847; calls by dose curve; further: top concentration of the series differs between compounds; nearly all actives have a fitted effect of over 30% in size)
Procedure, shortened: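 After overnight plating of 1000 CHO-K1 cells per well, a 15-concentration compound series was applied for 3 hr at 37C. Luminescence from CellTiter-Glo, read following 30 min at room temperature, reflected cell viability.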

[6] = qHTS RealTime-Glo MT Cell Viability Assay in HepG2 cells - 24 hour (AID 1224867); further: nearly all actives have a fitted effect of over 50% in size
Procedure, shortened: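 Compound treatment began 5 h after plating HepG2 cells (600/well) with NanoLuc luciferase and prosubstrate. Plates stayed at 37 C for 40 h; luminescence was captured at six time points, 0 h through 40 h.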

[7] = qHTS RealTime-Glo MT Cell Viability Assay in HEK293 cells - 32 hour (AID 1224868); further: top concentration of the series differs between compounds; nearly all actives have a fitted effect of over 50% in size
Procedure, shortened: (§1)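 Quantitative high-throughput screen of the Tox21 10K library in HEK293: cells and RealTime-Glo reagents plated together, compound added at 5 h, luminescence monitored through 40 h at 37 C.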

[8] = A CellTox Green Cytotoxicity Assay to monitor cytotoxicity in HEK293 cells - 0 hour (AID 1224869); further: nearly all actives have a fitted effect of over 50% in size
Procedure, shortened: (§2)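 HEK293 cells premixed with CellTox Green dye were seeded at 600 cells/well and left 5 h at 37 C/5% CO2 before pin transfer of 23 nL compound in DMSO. Fluorescence from dye bound to dead-cell DNA was read during 40 h treatment.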

[9] = qHTS RealTime-Glo MT Cell Viability Assay in HepG2 cells - 40 hour (AID 1224870); further: nearly all actives have a fitted effect of over 50% in size
Procedure, shortened: (§3)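 HepG2 cells (600/well) mixed with RealTime-Glo MT reagent, settled 5 h at 37 C/5% CO2 before compound addition. Nonlytic NanoLuc luminescence from viable-cell prosubstrate reduction read repeatedly during 40 h treatment at 37 C.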

[10] = A CellTox Green Cytotoxicity Assay to monitor cytotoxicity in HEK293 cells - 40 hour (AID 1224871); further: nearly all actives have a fitted effect of over 45% in size
Procedure, shortened: as §2

[11] = qHTS RealTime-Glo MT Cell Viability Assay in HEK293 cells - 16 hour (AID 1224872)
Procedure, shortened: as §1

[12] = qHTS RealTime-Glo MT Cell Viability Assay in HepG2 cells - 8 hour (AID 1224873); further: nearly all actives have a fitted effect of over 55% in size
Procedure, shortened: as §3

[13] = qHTS RealTime-Glo MT Cell Viability Assay in HEK293 cells - 40 hour (AID 1224874); details: RealTime-Glo luminescence; max response: active compounds read low; further: nearly all actives have a fitted effect of over 50% in size
Procedure, shortened: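 HEK293 cells mixed with RealTime-Glo reagents (NanoLuc plus cell-permeant prosubstrate) at 600 cells/well, preincubated 5 h at 37 C/5% CO2, then given 23 nL compound in DMSO. Nonlytic luminescence from viable cells was read at 0, 8, 16, 24, 32 and 40 h.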

[14] = A CellTox Green Cytotoxicity Assay to monitor cytotoxicity in HEK293 cells - 24 hour (AID 1224875); further: series mostly up to about 77 µM; nearly all actives have a fitted effect of over 45% in size
Procedure, shortened: as §2

[15] = qHTS assay to identify small molecule agonists of the hypoxia (HIF-1) signaling pathway - cell viability counter screen (AID 1224844; calls by dose curve; further: nearly all actives have a fitted effect of over 50% in size)
Procedure, shortened: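 HRE-bla ME-180 cells in medium with 0.5% dialyzed FBS were preincubated 5 hrs at 37C, exposed to compounds for 17 hrs, then viability was read as CellTiter-Glo luminescence after 30 min at room temperature, in the reporter wells.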

[16] = qHTS assay to identify small molecule antagonists of the estrogen related receptor (ERR) signaling pathway from Tox21 library (AID 1224848); further: nearly all actives have a fitted effect of over 50% in size
Procedure, shortened: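 Luminescent reporter read-out (ONE-Glo) from NTP's ERR cell line after 18 h treatment at 37 C with DMSO-dissolved Tox21 compounds; cells pre-plated 6 h beforehand at 2,000 per well.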

[17] = qHTS assay to identify small molecule agonists of the estrogen related receptor (ERR) signaling pathway from Tox21 library (AID 1224849; calls by dose curve; further: nearly all actives have a fitted effect of over 15% in size)
Procedure, shortened: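 ERR reporter cell line (NTP) seeded, rested 6 h at 37 C/5% CO2, then pinned with Tox21 compounds in DMSO. After 18 h at 37 C, ONE-Glo luciferase luminescence was read following 30 min at room temperature.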
On the % scale 0 is the no-effect control and ±100 the full control effect.

Sequence of Thyrotropin receptor (Homo sapiens) (P16473 whole entry, looked up): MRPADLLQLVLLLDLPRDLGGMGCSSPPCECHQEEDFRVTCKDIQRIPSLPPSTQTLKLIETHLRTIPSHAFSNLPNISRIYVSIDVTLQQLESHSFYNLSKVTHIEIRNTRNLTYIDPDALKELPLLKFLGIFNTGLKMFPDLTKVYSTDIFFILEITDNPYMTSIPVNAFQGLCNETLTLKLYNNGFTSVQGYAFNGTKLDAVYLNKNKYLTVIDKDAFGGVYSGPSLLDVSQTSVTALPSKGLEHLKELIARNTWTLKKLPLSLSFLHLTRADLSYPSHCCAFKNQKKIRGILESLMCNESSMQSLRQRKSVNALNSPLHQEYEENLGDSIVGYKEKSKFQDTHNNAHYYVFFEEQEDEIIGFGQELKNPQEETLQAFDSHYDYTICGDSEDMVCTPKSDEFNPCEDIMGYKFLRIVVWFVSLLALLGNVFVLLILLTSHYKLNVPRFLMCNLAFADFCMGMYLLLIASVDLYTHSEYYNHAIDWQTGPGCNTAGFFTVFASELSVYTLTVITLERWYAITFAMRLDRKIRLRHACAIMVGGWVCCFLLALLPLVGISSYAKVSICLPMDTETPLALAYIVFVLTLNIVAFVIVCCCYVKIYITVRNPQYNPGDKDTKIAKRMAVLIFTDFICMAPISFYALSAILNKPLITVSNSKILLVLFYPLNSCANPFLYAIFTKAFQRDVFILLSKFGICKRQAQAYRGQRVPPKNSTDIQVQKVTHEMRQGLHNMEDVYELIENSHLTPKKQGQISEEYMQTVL

O=C1OC(=O)c2cc(Oc3ccc4c(c3)C(=O)OC4=O)ccc21
inactive: outcome [1] | outcome [2] | outcome [3] | outcome [4] | Potency [5] | outcome [6] | Potency [7] | Potency [8] | outcome [9] | Potency [10] | Potency [11] | outcome [12] | max response [13] 3.57% | Potency [14]

OC(CCN1CCCCC1)(c1ccccc1)c1ccccc1
inactive: outcome [1] | outcome [15] | outcome [3] | Potency [5] | outcome [6] | Potency [7] | Potency [8] | outcome [9] | Potency [10] | Potency [11] | max response [13] -16.7% | Potency [14]

CN[C@@H]1[C@H](O)[C@H](NC)[C@H]2O[C@@]3(O)C(=O)C[C@@H](C)O[C@H]3O[C@@H]2[C@H]1O
inactive: outcome [1] | outcome [2] | outcome [3] | Potency [5] | outcome [6] | Potency [7] | outcome [9] | Potency [10] | Potency [11] | outcome [12] | max response [13] -13.7% | Potency [14]

CCCCCCCC[Si](OCC)(OCC)OCC
inactive: outcome [1] | outcome [15] | outcome [3] | outcome [4] | Potency [5] | outcome [6] | Potency [7] | Potency [8] | outcome [9] | Potency [10] | Potency [11] | max response [13] 0.929% | Potency [14]

CCC(C)N (centres undefined)
inactive: outcome [1] | outcome [15] | outcome [3] | outcome [4] | Potency [5] | outcome [6] | Potency [7] | Potency [8] | outcome [9] | Potency [10] | Potency [11] | outcome [12] | max response [13] -5.31% | Potency [14]

CCCCC[Si](OCC)(OCC)OCC
inactive: outcome [1] | outcome [2] | outcome [3] | outcome [4] | Potency [5] | outcome [6] | Potency [7] | Potency [8] | outcome [9] | Potency [10] | Potency [11] | outcome [12] | max response [13] -19.8% | Potency [14]

CCOC(=O)CC(CC(=O)OCC)(OC(C)=O)C(=O)OCC
inactive: outcome [1] | outcome [15] | outcome [3] | outcome [4] | Potency [5] | outcome [6] | Potency [7] | outcome [9] | Potency [10] | Potency [11] | outcome [12] | max response [13] -6.27% | Potency [14]

O=C(O)c1ccccc1C(=O)OCc1ccccc1
inactive: outcome [1] | outcome [15] | outcome [3] | outcome [4] | Potency [5] | outcome [6] | Potency [7] | Potency [8] | outcome [9] | Potency [10] | Potency [11] | outcome [12] | max response [13] 3.76% | Potency [14]

C=CCOCC(O)CCl (centres undefined)
inactive: outcome [1] | outcome [15] | outcome [3] | Potency [5] | outcome [6] | Potency [7] | Potency [8] | outcome [9] | Potency [10] | Potency [11] | outcome [12] | max response [13] 0.946% | Potency [14]

Nc1ccc(/C=C/c2ccc(N)cc2S(=O)(=O)O)c(S(=O)(=O)O)c1
inactive: viability change, negative = cytotoxic [1] 2.38% [at 0.349 µM] | activity change, negative = cytotoxicity [15] -0.74% [at 0.29 µM] | activation (H2AX phosphorylation) [3] -0.0976% [at 0.582 µM] | activation [4] -0.978% [at 0.291 µM] | activity change, negative = cytotoxicity [5] 3.7% [at 0.582 µM] | activity, negative = inhibition [16] 4.28% [at 0.349 µM] | activity change, positive = activation [17] 2.43% [at 0.349 µM] | activity change, negative = cytotoxicity [6] 2.78% [at 0.29 µM] | activity change, negative = cytotoxic [7] 0.295% [at 0.29 µM] | cytotoxicity [8] 5.28% [at 0.29 µM] | activity change, negative = cytotoxic [9] 0.506% [at 0.29 µM] | cytotoxicity increase [10] -0.161% [at 0.29 µM] | activity change, negative = cytotoxicity [11] 2.56% [at 0.29 µM] | max response [13] 2.9% | activity change [14] 0.201% [at 0.29 µM, active compounds read high]

CC(C)c1ccccc1O
inactive: outcome [1] | outcome [15] | outcome [3] | Potency [5] | outcome [6] | Potency [7] | Potency [8] | outcome [9] | Potency [10] | Potency [11] | max response [13] 12.5% | Potency [14]

CC(C)CCCC(C)CC=O (centres undefined)
inactive: outcome [1] | outcome [3] | outcome [4] | Potency [5] | outcome [6] | Potency [7] | Potency [8] | outcome [9] | Potency [10] | Potency [11] | max response [13] 0.176% | Potency [14]

O=C(Nc1cccc(C2=NCCN2)c1)Nc1cccc(C2=NCCN2)c1
inactive: viability change, negative = cytotoxic [1] 0.87% [at 19 µM] | activity change, negative = cytotoxicity [15] 3.42% [at 15.8 µM] | activation (H2AX phosphorylation) [3] 0.307% [at 31.6 µM] | activation [4] -0.385% [at 15.8 µM] | activity change, negative = cytotoxicity [5] 4.49% [at 31.6 µM] | activity change, negative = cytotoxicity [6] 1.81% [at 15.8 µM] | activity change, negative = cytotoxic [7] -5.26% [at 15.8 µM] | activity change, negative = cytotoxic [9] 2.87% [at 15.8 µM] | cytotoxicity increase [10] -2.61% [at 15.8 µM] | activity change, negative = cytotoxicity [11] -0.101% [at 15.8 µM] | viability change, negative = cytotoxic [12] 1.42% [at 15.8 µM] | max response [13] -2.84% | activity change [14] -4.45% [at 15.8 µM, active compounds read high]

Cc1ccccc1N1CCN(CCc2nnc3n2CCCC3)CC1
inactive: outcome [1] | outcome [2] | outcome [3] | outcome [4] | Potency [5] | outcome [6] | Potency [7] | Potency [8] | outcome [9] | Potency [10] | Potency [11] | max response [13] -6.94% | Potency [14]

Cc1ccc(C(=O)C(=O)O)cc1C
inactive: outcome [1] | outcome [15] | outcome [3] | outcome [4] | Potency [5] | outcome [6] | Potency [7] | Potency [8] | Potency [10] | Potency [11] | outcome [12] | max response [13] -0.829% | Potency [14]

CCCCCCCCCCCCCC(=O)OC
inactive: outcome [1] | outcome [2] | outcome [3] | outcome [4] | Potency [5] | outcome [6] | Potency [7] | Potency [8] | outcome [9] | Potency [10] | Potency [11] | outcome [12] | max response [13] 12.2% | Potency [14]

CC(=O)OC(C)(C)Cc1ccccc1
inactive: outcome [1] | outcome [2] | outcome [3] | outcome [4] | outcome [6] | Potency [7] | Potency [8] | outcome [9] | Potency [10] | Potency [11] | outcome [12] | max response [13] 6.53% | Potency [14]
